Assay [1] can be described thus: Identifying Small Molecule Inhibitors of Pancreatic Cancer Stem Cells (SN12C, Adherent) (AID 1259358).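 Further: cell survival measured after 48 h of compound exposure.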 Further: potency means the concentration at half of the fitted maximal effect. The method in brief:
(§1)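 Spheroids grown 14 days in stem cell media on hydrogel-coated nonadherent plates; 2D lines seeded directly. Compounds added after 4 h attachment, 48 h at 37C, 5% CO2; CellTiter-Glo luminescence normalized to DMSO (no inhibition) and no-cell wells (full inhibition).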

Assay [2] in a line: Identifying Small Molecule Inhibitors of Pancreatic Cancer Stem Cells (A278, Adherent) (AID 1259361).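 Further: viability read after 48 h compound exposure; nearly all actives have a fitted effect of over 35% in size.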 In a few lines: as §1
The nature of assay [3]: Identifying Small Molecule Inhibitors of Pancreatic Cancer Stem Cells (Panc1, Adherent) (AID 1259362). Further: potency means the concentration at half of the fitted maximal effect. The settings on record: Potency: viability. The method in brief:
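Luminescent ATP readout (CellTiter-Glo) quantifies surviving cells after a 48 h drug incubation. Normalization uses DMSO wells as no inhibition and media-only wells as full inhibition; bortezomib served as positive control.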

The nature of assay [4]: qHTS for Inhibitors of the Functional Ribonucleoprotein Complex (vRNP) of Lymphocytic Choriomeningitis Arenaviruses (LCMV): Viability assay - alamar blue signal for LCMV Primary Screen (AID 1347085; calls by dose curve; tested in HEK293 reporter line; further: series mostly up to about 57 µM; nearly all actives have a fitted effect of over 80% in size). Background: qHTS replaces the single test concentration by a dilution series.
Assay [5] has as its target Nucleoprotein (Lymphocytic choriomeningitis virus (strain Armstrong)) (UniProt P09992). The assay can be described thus: qHTS for Inhibitors of the Functional Ribonucleoprotein Complex (vRNP) of Lymphocytic Choriomeningitis Arenaviruses (LCMV): LCMV Primary Screen - GLuc reporter signal (AID 1347086; calls by dose curve; further: series mostly up to about 57 µM; nearly all actives have a fitted effect of over 70% in size).
A short description of assay [6]: P-glycoprotein substrates identified in KB-3-1 adenocarcinoma cell line, qHTS therapeutic library screen (AID 1346986). Further: nearly all actives have a fitted effect of over 60% in size. The method in brief: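 Compounds were tested in dose-response against KB-3-1 and KB-8-5-11 cells at 37 degree C for 72 h, and viability was measured by luminescence. AC50 values came from curve fitting with class-based activity calls.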
The nature of assay [7]: P-glycoprotein substrates identified in KB-8-5-11 adenocarcinoma cell line, qHTS therapeutic library screen (AID 1346987). Further: series mostly up to about 44 µM; nearly all actives have a fitted effect of over 65% in size. In a few lines:
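KB-8-5-11: colchicine-selected sub-line of KB-3-1 over-expressing P-gp; assay medium lacked colchicine. 72 h drug exposure at 37 degree C, CellTiter-Glo.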

Assay [8] is described as follows: NS1 protein of Zika virus - qHTS assay to identify small molecule inhibitors in human HEK 293 cells (AID 1347053). Further: series mostly up to about 46 µM; nearly all actives have a fitted effect of over 55% in size. In a few lines: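 HEK 293 cells pretreated with compound for 1 h, then infected with ZIKV MR766 (MOI 0.5) for 24 h at 37 C. NS1 detected by TR-FRET with two anti-NS1 antibodies; normalized to uninfected (0%) and infected (100%) wells.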
A short description of assay [9]: qHTS for Inhibitors of the Functional Ribonucleoprotein Complex (vRNP) of Lassa (LASV) Arenavirus: LASV Primary Screen - GLuc reporter signal (AID 1347082; calls by dose curve; tested in HEK293 reporter line; further: series mostly up to about 57 µM; nearly all actives have a fitted effect of over 60% in size).
Assay [10] in a line: qHTS for Inhibitors of the Functional Ribonucleoprotein Complex (vRNP) of Lassa (LASV) Arenavirus: Viability assay - alamar blue signal for LASV Primary Screen (AID 1347083; calls by dose curve; tested in HEK293 reporter line; further: series mostly up to about 57 µM; nearly all actives have a fitted effect of over 80% in size).
The nature of assay [11]: qHTS of pediatric cancer cell lines to identify multiple opportunities for drug repurposing: Primary screen for TC32 cells (AID 1347089). Further: nearly all actives have a fitted effect of over 60% in size. The method in brief: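 In the primary qHTS, MIPE compounds were tested at 11 concentrations (0.78 nM to 46 µM) and NPC compounds at 8 (0.59 nM to 46 µM) on TC32 cells for 48 h. CellTiter-Glo luminescence gave viability.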
Assay [12] can be described thus: qHTS of pediatric cancer cell lines to identify multiple opportunities for drug repurposing: Primary screen for DAOY cells (AID 1347090). Further: nearly all actives have a fitted effect of over 55% in size. Further: potency means the concentration at half of the fitted maximal effect. The method in brief: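 Viability measured as metabolically active cells via CellTiter-Glo luminescence following 48 hours of compound exposure, 11-point dilutions in confirmatory testing. 500-1,000 cells/well plated 5 hours before dosing; controls were DMSO and 2.3 µM bortezomib.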

Assay [13] is described as follows: Identifying Small Molecule Inhibitors of Pancreatic Cancer Stem Cells (SN12C, Spheroid) (AID 1259360). Further: potency means the concentration at half of the fitted maximal effect. The settings on record: Potency: SN12C spheroid viability. In a few lines:
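Spheroids grown 14 days in stem cell media on nonadherent hydrogel before screening; cells attached 4 h, then compound exposure 48 h at 37C, 5% CO2. CellTiter-Glo luminescence normalized to DMSO (no inhibition) and no-cell wells (full inhibition).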

Assay [14] addresses Atrial natriuretic peptide receptor 2 (Homo sapiens) (UniProt P20594). The assay can be described thus: Natriuretic polypeptide receptor (hNpr2) antagonism - Pilot subtype selectivity assay (AID 1347050; calls by dose curve). In a few lines:
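HEK293 cells expressing hNpr2 and a GloSensor cGMP luciferase sensor, 1500/well, preloaded 2 h with 2% GloSensor reagent, compound 30 min, then 1 nM hNppC for 20 min. Antagonism from luminescence after versus baseline pre-read; LOPAC in 1:5 titrations.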

The target of assay [15] is Parathyroid hormone/parathyroid hormone-related peptide receptor (Homo sapiens) (UniProt Q03431). The assay can be described thus: qHTS for PTHR1 Agonists: Optimization Screen against the NCGC LOPAC library (AID 1347079).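 Further: GloSensor cAMP luminescence in HEK-293 GP2 cells expressing human PTHR1 with IBMX.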 The method in brief:
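Compounds were tested across a qHTS titration. PTHR1-expressing GP2 cells report cAMP rises via GloSensor luminescence after 1 hr compound exposure at 37C with IBMX present.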

Assay [16] can be described thus: Natriuretic polypeptide receptor (hNpr1) antagonism - Pilot counterscreen GloSensor control cell line (AID 1347045; calls by dose curve; further: series mostly up to about 38 µM). The method in brief:
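HEK293 cells carrying the GloSensor cGMP sensor (GIP/pGS-40F) were loaded with 2% GloSensor reagent for 2 h, exposed to compounds for 30 min, and then stimulated with 50 uM sodium nitroprusside for 20 min at room temperature.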

The target of assay [17] is T1, Tyrosine-protein phosphatase non-receptor type substrate 1 (Homo sapiens) + Leukocyte surface antigen CD47 (Homo sapiens) (UniProt P78324+Q08722). As to the kind of experiment: CD47-SIRPalpha protein protein interaction - LANCE assay qHTS validation (AID 1347057; active means well fitted curve in the direction sought with a large enough effect in the signal ratio, with a control signal flat, not every such curve was filed as active; the % refers to the signal ratio; further: series mostly up to about 38 µM). The method in brief: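 First, His-tagged CD47 and Eu-labelled anti-His antibody met the compound for 30 min; next, site-specifically biotinylated SIRPalpha was added for 30 min; finally streptavidin-APC was added before reading the TR-FRET ratio.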
T1 sequence (P78324 whole entry, looked up): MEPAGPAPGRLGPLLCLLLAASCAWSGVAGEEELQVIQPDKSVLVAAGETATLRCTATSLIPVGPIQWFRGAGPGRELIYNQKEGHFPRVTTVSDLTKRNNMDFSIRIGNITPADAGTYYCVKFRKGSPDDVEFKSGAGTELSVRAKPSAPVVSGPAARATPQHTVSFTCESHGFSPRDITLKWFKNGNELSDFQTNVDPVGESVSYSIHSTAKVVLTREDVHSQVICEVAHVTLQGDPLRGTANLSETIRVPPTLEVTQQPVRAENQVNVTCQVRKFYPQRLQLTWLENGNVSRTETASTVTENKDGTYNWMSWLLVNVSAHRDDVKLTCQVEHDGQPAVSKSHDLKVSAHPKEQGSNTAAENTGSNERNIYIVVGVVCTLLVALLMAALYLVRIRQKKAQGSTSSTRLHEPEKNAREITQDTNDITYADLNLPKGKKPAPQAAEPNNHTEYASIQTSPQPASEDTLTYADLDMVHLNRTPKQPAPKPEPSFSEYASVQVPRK
T1 sequence (Q08722 whole entry, looked up): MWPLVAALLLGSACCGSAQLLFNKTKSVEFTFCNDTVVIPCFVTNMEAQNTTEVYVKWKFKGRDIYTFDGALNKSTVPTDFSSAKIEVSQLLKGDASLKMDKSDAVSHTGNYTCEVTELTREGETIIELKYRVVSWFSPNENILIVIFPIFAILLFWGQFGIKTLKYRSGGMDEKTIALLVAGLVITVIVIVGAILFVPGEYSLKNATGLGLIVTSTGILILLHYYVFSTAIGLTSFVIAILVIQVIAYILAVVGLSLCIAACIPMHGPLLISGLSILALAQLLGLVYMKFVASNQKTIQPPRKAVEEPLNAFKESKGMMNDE
Background: In TR-FRET formats the signal depends on donor and acceptor labels being close together.

Assay [18] has as its target T1, Tyrosine-protein phosphatase non-receptor type substrate 1 (Homo sapiens) + Leukocyte surface antigen CD47 (Homo sapiens). As to the kind of experiment: CD47-SIRPalpha protein protein interaction - HTRF assay qHTS validation (AID 1347058; active means well fitted curve in the direction sought with a large enough effect in the signal ratio, not every such curve was filed as active; the % refers to the signal ratio;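 further: recombinant soluble extracellular CD47 with His tag and biotinylated SIRPalpha domains; series mostly up to about 38 µM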). The method in brief: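 TR-FRET read (Ch1/Ch2 ratio) of soluble extracellular CD47 and Avi-biotinylated SIRPalpha domains in PBS pH 7.4 with 0.05% IGEPAL; 7-point compound titration. Sequential 30 min room-temperature steps; non-biotinylated SIRPalpha as control inhibitor.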

The target is the same in assay [19]. The assay can be described thus: CD47-SIRPalpha protein protein interaction - Alpha assay qHTS validation (AID 1347059).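 Further: bead proximity luminescence from CD47 binding SIRPalpha after compound preincubation with SIRPalpha.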 In a few lines:
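Biotinylated Avi-tagged SIRPalpha (25 nM) preincubated 30 min with compound, then His-tagged CD47 (12.5 nM) added 30 min; AlphaScreen with Ni-NTA acceptor and streptavidin donor beads. PBS pH 7.4, 0.05% IGEPAL, room temperature; 7-point titrations.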

Experimental findings from PubChem BioAssay (NCATS) are described below.

Results filed as inconclusive are left out. Calls of active or inactive are those of the source. Unless noted, the call rests on the fitted dose curve; in most records, active means well fitted curve in the direction sought with a large enough effect; inconclusive means small, poorly fitted or top-dose-only effect, or another doubt; inactive means no such curve, though single readings can be large; an effect the other way counts as inactive or inconclusive.

Chain of Nucleoprotein (Lymphocytic choriomeningitis virus (strain Armstrong)) (P09992 whole entry, looked up): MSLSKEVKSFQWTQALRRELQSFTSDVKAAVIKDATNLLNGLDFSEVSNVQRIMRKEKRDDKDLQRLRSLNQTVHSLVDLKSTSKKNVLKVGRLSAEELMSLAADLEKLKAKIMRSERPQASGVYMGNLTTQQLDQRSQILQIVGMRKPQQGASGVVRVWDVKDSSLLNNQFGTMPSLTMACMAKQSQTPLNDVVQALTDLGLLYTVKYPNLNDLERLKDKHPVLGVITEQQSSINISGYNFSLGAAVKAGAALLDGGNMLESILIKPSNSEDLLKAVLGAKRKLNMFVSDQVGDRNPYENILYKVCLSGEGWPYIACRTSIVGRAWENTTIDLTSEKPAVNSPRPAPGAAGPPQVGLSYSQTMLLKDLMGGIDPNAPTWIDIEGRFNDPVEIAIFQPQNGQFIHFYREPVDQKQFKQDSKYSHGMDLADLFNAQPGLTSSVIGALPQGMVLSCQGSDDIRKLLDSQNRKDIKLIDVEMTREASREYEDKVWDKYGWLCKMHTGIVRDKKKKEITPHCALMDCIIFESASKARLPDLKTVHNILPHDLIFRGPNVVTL
Chain of Parathyroid hormone/parathyroid hormone-related peptide receptor (Homo sapiens) (Q03431 whole entry, looked up): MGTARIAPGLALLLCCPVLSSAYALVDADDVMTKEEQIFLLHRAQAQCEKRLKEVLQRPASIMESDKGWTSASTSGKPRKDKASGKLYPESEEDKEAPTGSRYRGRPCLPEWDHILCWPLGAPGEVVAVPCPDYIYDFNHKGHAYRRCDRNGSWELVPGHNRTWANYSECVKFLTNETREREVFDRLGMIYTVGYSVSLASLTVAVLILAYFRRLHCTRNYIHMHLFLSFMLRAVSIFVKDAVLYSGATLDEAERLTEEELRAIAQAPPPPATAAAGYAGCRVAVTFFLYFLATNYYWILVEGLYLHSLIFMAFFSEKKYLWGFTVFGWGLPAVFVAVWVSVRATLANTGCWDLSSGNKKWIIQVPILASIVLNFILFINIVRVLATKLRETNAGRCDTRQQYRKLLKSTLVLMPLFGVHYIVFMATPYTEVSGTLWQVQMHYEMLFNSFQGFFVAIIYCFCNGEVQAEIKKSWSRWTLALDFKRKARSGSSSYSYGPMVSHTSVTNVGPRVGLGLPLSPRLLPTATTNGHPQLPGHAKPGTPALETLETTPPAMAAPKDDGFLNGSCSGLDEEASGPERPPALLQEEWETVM
Chain of Atrial natriuretic peptide receptor 2 (Homo sapiens) (P20594 whole entry, looked up): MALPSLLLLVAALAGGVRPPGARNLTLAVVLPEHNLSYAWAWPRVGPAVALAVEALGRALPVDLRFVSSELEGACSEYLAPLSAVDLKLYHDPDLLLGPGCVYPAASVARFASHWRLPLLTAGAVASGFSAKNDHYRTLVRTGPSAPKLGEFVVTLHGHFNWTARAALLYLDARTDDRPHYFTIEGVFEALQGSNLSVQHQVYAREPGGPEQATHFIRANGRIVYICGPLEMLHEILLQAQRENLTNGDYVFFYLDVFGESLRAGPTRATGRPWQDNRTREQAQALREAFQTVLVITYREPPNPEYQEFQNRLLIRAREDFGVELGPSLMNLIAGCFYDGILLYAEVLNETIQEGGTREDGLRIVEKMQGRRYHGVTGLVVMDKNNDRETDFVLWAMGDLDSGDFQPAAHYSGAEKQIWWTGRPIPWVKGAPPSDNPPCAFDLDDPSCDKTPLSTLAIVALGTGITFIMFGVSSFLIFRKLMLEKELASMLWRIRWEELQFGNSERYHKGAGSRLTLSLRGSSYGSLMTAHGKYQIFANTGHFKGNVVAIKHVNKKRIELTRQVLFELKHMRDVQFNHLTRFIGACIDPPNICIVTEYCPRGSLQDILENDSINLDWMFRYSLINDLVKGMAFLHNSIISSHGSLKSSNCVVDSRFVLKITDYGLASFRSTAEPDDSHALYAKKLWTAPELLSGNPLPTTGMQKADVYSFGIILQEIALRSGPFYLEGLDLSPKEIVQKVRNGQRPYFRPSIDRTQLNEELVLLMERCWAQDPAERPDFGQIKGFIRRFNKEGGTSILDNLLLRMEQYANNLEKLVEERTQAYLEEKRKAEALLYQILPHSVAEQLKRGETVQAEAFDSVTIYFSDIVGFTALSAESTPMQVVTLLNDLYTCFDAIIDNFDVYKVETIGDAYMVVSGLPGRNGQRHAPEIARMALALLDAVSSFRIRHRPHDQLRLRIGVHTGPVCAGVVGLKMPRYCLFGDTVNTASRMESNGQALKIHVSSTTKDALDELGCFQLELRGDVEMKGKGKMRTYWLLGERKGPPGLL

For `C[C@@H]1[C@@H](CC(C[C@H]2O[C@@H]3O[C@]4(C)CC[C@@H]5[C@H](C)CC[C@@H]([C@H]2C)[C@@]35OO4)C[S+](=O)([O-])c2ccc(COC(=O)N(C)C)cc2)O[C@@H]2O[C@]3(C)CC[C@H]4[C@H](C)CC[C@@H]1[C@@]24OO3` (stereo partly drawn), the Potency was 118 nM (active) in assay [1] and 37.2 nM (active) in [3]. Moreover, the IC50 (viability decrease) in assay [2] is 41.8 nM (active). Also, the Potency result in assay [4] and in assay [5] was “inactive” in each case.

As to `O=C1CC[C@@]2(O)[C@H]3Cc4ccc(O)c5c4[C@@]2(CCN3CC2CC2)[C@H]1O5`, the Potency entry in assay [6], in assay [7], in assay [8], in assay [9], in assay [10] and in assay [4] was “inactive” each time. In addition, the Potency result in assay [5], in assay [11] and in assay [12] was “inactive” throughout.

Regarding `C[C@]12CCC(=O)C(O)=C1CC[C@@H]1[C@@H]2CC[C@]2(C)C(=O)CC[C@@H]12`, the Potency result in [1], in assay [13], in [3], in assay [7], in assay [14] and in [9] was “inactive” in each case. Besides, the Potency result in [10], in [4], in assay [5] and in assay [11] was “inactive” in each case. In addition, in assay [15], the compound was called inactive.

Consider `COC[C@H]1OC(=O)c2coc3c2[C@@]1(C)C1=C(C3=O)C2CCC(=O)[C@@]2(C)C[C@H]1OC(C)=O` (stereo partly drawn), for which the Potency entry in assay [1], in assay [6], in [7], in assay [16], in assay [14] and in [8] was “inactive” each time. The Potency entry in assay [9], in assay [10], in assay [5] and in [11] was “inactive” each time. The values for the Potency in assay [13], in assay [3] and in [12] were 18700 nM (active), 296 nM (active) and 18700 nM (active), respectively. Further, the IC50 (viability decrease) in [2] was 23500 nM (active). For the same compound, the result in assay [17], in assay [18], in assay [19] and in [15] was inactive.

As for `CC1=C2C[C@@H]3[C@@H](CC=C4C[C@@H](O)CC[C@@]43C)[C@@H]2CC[C@]12O[C@H]1C[C@H](C)CN[C@H]1[C@H]2C`, the Potency result in assay [1], in [13], in assay [7], in assay [8], in [9] and in [10] was “inactive” in each case. In addition, the Potency entry in assay [4], in [5] and in assay [11] was “inactive” in each case. Besides, in assay [2], the IC50 (viability decrease) entry was “inactive”.
